This is an account of results in PubChem BioAssay (Tox21).

Values joined by “and” are separate entries in the source; they are usually repeats but may differ in a detail not shown here. Equal entries are not always repeated. Records with an inconclusive call do not appear. Where a call stands in place of a potency, no number is given. A number with no mark means an inactive call. Active and inactive are the calls of the source. Calls come from the whole dose curve; as a rule, active = well fitted activation curve with a large enough effect in the repeat runs; inconclusive = weak or mixed curves; inactive = flat fitted curve, though single readings scatter.

The test can be described thus: Caspase-3/7 induction in HepG2 cells by small molecules, qHTS assay (AID 1346978). Note: nearly all actives have a fitted effect of over 15% in size. Conditions: HepG2 caspase-3/7 activation, Caspase-Glo luminescence, 17 h; series mostly up to 92.4 µM. The source says:
National Center for Advancing Translational Sciences [NCATS] NIH Chemical Genomics Center [NCGC] U.S. Environmental Protection Agency [EPA] National Institutes of Environmental Health Sciences [NIEHS] National Toxicology Program [NTP] Assay overview: Apoptosis is a process of programmed cell death and plays a central role in the development of multicellular organisms. It is a highly regulated process and induces cell death by activating caspases, which are the members of cysteine aspartic acid-specific protease (caspase) family. Caspases involved in apoptosis are classified by their mechanism of action as initiator caspases (caspase-2, -8, -9 and -10) and executioner caspases (caspase-3, -6, and -7). Inhibition of apoptosis results in number of cancers, autoimmune diseases, inflammatory diseases and viral infection. To identify small molecule compounds that induce apoptosis, a homogeneous, luminescent Caspase-Glo 3/7 assay was used. Wild type HepG2 cells were used to screen Tox21 libraries for identifying caspase-3/7 activity inducers.
Assay Protocol Summary: HepG2 cells were dispensed at 2,000 per well in 5uL of culture medium into white solid bottom 1536-well plates (Corning Life Sciences, Corning, NY) using a Multidrop Combi (Thermo Scientific, Waltham, MA) dispenser. The assay plates were incubated at 37 C and 5% CO2 for 5hr, and then 23nL of compounds dissolved in DMSO and positive control were transferred using a Pintool station (Wako, San Diego, CA). The assay plates were incubated at 37C and 5% CO2 for 17hr. For caspase-3/7 activity read, 4uL of Caspase-Glo 3/7 reagent (Promega Corporation, Madison, WI) was added to each well of the assay plates using Flying Reagent Dispenser (FRD, Aurora Discovery, San Diego, CA) and incubated the assay plates at room temperature for 30min. The luminescence signal was quantified using a ViewLux plate reader (Perkin Elmer, Shelton, CT).
In general terms: qHTS replaces the single test concentration by a dilution series.
For `C[C@H]1C[C@H]2[C@@H]3CCC4=CC(=O)C=C[C@]4(C)[C@@]3(F)[C@@H](O)C[C@]2(C)[C@@]1(O)C(=O)CO`, the Potency entry was “inactive”.

Take `CCN(CC)CCCC(C)Nc1ccnc2cc(Cl)ccc12` (stereo not given): the caspase activation was 1.19% [at 8.39 µM] and -0.361% [at 19 µM].

Regarding `O=C=NCCCCCCN=C=O`, the Potency entry is “inactive”.

`CCCCCCCCCCCCCCO`: the Potency entry was “inactive”.

On to `Cc1cnc(C(=O)NCCc2ccc(S(=O)(=O)NC(=O)NC3CCCCC3)cc2)cn1`, for which the Potency result is “inactive”.

`CC(=O)Nc1cccc(O)c1`: the Potency entry is “inactive”.

As for `OCc1cccnc1`, the Potency entry was “inactive”.

As to `C=CCOC(=O)c1ccccc1C(=O)OCC=C`, the Potency result is “inactive”.

`C=C(C)C(=O)Nc1ccc(Cl)c(Cl)c1`: the Potency result was “inactive”.

For `C=CCNC(N)=S`, the Potency result was “inactive”.

`O=C(O)CCCC[C@@H]1SC[C@@H]2NC(=O)N[C@@H]21`: the Potency result is “inactive”.

In the case of `CCCCCOC(C)=O`, the Potency result was “inactive”.

`C[Si](O[Si](C)(C)C)O[Si](C)(C)C`: the Potency entry was “inactive”.

With `CCCCCCOCCO`, the Potency result is “inactive”.

For the compound `CC(=O)c1ccccc1`, the Potency entry is “inactive”.

For `CCC(O)OC(O)CC` (stereo not given), the Potency entry is “inactive”.

Take `CCCCCC/C(C=O)=C\c1ccccc1`: the Potency result was “inactive”.

For the compound `CC1CCC2CC1C2(C)C` (stereo not given), the Potency result was “inactive”.

As for `CC(=O)OCC(=O)[C@@]12N=C(C)O[C@@H]1C[C@H]1[C@@H]3CCC4=CC(=O)C=C[C@]4(C)[C@H]3[C@@H](O)C[C@@]12C`, the Potency entry is “inactive”.

With `Nc1ccccc1[N+](=O)[O-]`, the Potency entry is “inactive”.

Consider `CCCCCC(N)=O`, for which the Potency result is “inactive”.

Turning to `NNc1nncc2ccccc12`, the Potency entry is “inactive”.

With `Cc1ccc2oc(=O)ccc2c1`, the Potency entry was “inactive”.

In the case of `O=[N+]([O-])c1ccc(/C=C/c2ccc([N+](=O)[O-])cc2S(=O)(=O)O)c(S(=O)(=O)O)c1`, the Potency result was “inactive”.

On to `CC(C)CC(=O)CC(C)C`, for which the Potency result was “inactive”.

As to `OCC(CO)(CBr)CBr`, the Potency entry is “inactive”.

As for `CC(c1cc2ccccc2s1)N(O)C(N)=O` (stereo not given), the Potency entry was “inactive”.

Consider `CCCCC(CC)COC(=O)CS` (stereo not given), for which the Potency entry is “inactive”.

Take `Fc1ccc(Br)cc1`: the Potency entry is “inactive”.

In the case of `COc1ccc(Nc2ccccc2)c(C)c1`, the Potency entry was “inactive”.

`CC1=C(C)S(=O)(=O)CCS1(=O)=O`: the Potency result was “inactive”.

As to `CC(=O)CC(=O)Nc1ccccc1`, the Potency entry is “inactive”.

Take `CCCCCCCCCC`: the Potency result was “inactive”.

`Cc1cccc(O)c1`: the Potency entry is “inactive”.

As to `CC(O)COCC(C)O` (stereo not given), the Potency entry was “inactive”.

In the case of `O=c1[nH]c(=O)n([C@H]2CCCO2)cc1F`, the Potency result is “inactive”.

Consider `C=C(C)C(=O)O[C@H]1C[C@@H]2CC[C@@]1(C)C2(C)C`, for which the Potency result is “inactive”.

As for `N[C@@H](Cc1cc(I)c(Oc2cc(I)c(O)c(I)c2)c(I)c1)C(=O)O`, the Potency entry is “inactive”.

On to `OC[C@H]1O[C@@](CO)(O[C@H]2O[C@H](CO)[C@@H](O)[C@H](O)[C@H]2O)[C@@H](O)[C@@H]1O`, for which the Potency entry is “inactive”.

For the compound `O=C(O)c1ccccc1C(c1ccc(O)cc1)c1ccc(O)cc1`, the Potency result is “inactive”.
